# Source: PubChem BioAssay
# KB-3-1 cytotox: qHTS assay for MDR1-selective chemotherapeutics: Primary screen using the parental adenocarcinoma cell KB-3-1; KB-3-1 viability, CellTiter-Glo ATP luminescence, 72 h; Potency, µM (highest dose often 46.1 µM), actives largely listed as cytotoxic; 1.4% of 400,000 active; AID 1347075, 2019; further: nearly all actives have a fitted effect of over 60% in size
#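 Cells are dispensed, compounds pinned in, plates held at 37 °C for 72 h, then CellTiter-Glo is added and luminescence read after 10 minutes. Cell line: parental KB-3-1 in phenol-red-free DMEM, 10% FBS.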
# DT40 TDP1 CPT: qHTS for Inhibitors of human tyrosyl-DNA phosphodiesterase 1 (TDP1): qHTS in cells in presence of CPT; chicken DT40 Tdp1-/-;hTDP1 cells + 20 nM CPT, ATP luminescence, 48 h; Potency, µM (titrated, usually from 46.2 µM), inactives show at the highest dose activity change, negative = growth inhibition, usual class: inhibitors; 12% of 420,000 active; further: nearly all actives have a fitted effect of over 55% in size
#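 Chicken DT40 Tdp1-/- cells stably complemented with human TDP1 were seeded at 400 cells/well in medium containing 20 nM camptothecin, exposed to pin-transferred compounds, and grown at 37 °C for at least 48 hr. Viability was read as ATP luminescence.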
# HT1080-NT tox: qHTS for induction of synthetic lethality in tumor cells producing 2HG: qHTS for the HT-1080-NT fibrosarcoma cell line | 1.6% of 360,000 active | AID 686970, 2013 | HT-1080-NT fibrosarcoma viability, CellTiter-Glo ATP luminescence, 48 h | Potency, µM (doses to about 46.1 µM), for the others: at the highest dose activity, negative = less viability, most hits filed as cytotoxic;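 further: NT is the 2HG producing partner of a matched IDH1 knockdown line; 0% = DMSO-treated cells and -100% = media-only wells without cells; nearly all actives have a fitted effect of over 55% in size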
#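 Read-out is CellTiter-Glo luminescence after 10 minutes at room temperature, following 48 hours' compound treatment of HT-1080-NT cells (750 cells/well, RPMI, 5% FBS, 37 degrees C).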
# DT40 TDP1 no CPT: qHTS for Inhibitors of human tyrosyl-DNA phosphodiesterase 1 (TDP1): qHTS in cells in absence of CPT | DT40 Tdp1-/- hTDP1 cells, no CPT, ATP luminescence, 48 h | Potency, µM (titrated, usually from 46.2 µM), for inactives: top-dose activity change, negative = growth inhibition, most hits filed as inhibitors | 15% of 420,000 active; further: nearly all actives have a fitted effect of over 55% in size
#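 Chicken DT40 Tdp1-/- cells stably complemented with human TDP1 were seeded at 400 cells/well with DMSO in place of 20 nM camptothecin. After compound pinning, cells grew at least 48 hr at 37 °C; viability read by CellTiter-Glo luminescence.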
# KB-V1 cytotox: qHTS assay for MDR1-selective chemotherapeutics: Primary screen using the drug-selected MDR subline cells KB-V1; KB-V1 MDR cells viability, CellTiter-Glo, 72 h; Potency, µM (doses to about 46.1 µM), usual class: cytotoxic; 3.4% of 400,000 active; further: nearly all actives have a fitted effect of over 60% in size
#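 qHTS viability screen in drug-selected KB-V1 MDR cells: 72 h compound treatment at 37 degrees C, ATP luminescence end point.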
# HT1080 IDH1KD tx: qHTS for induction of synthetic lethality in tumor cells producing 2HG: qHTS for the HT-1080-IDH1KD cell line | HT-1080 IDH1 knockdown viability, ATP luminescence, 48 h | Potency, µM (top dose mostly 46.1 µM), without a hit: top-dose activity, negative = toxicity, usual class: cytotoxic | 2% of 360,000 active;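 further: 0% = DMSO wells and -100% = cell-free medium wells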
#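 Cytotoxicity counter-line: IDH1KD HT-1080, 48 h, CellTiter-Glo. Curves classed by r2, magnitude and activity.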
# An asterisk follows results filed as active; i = inactive; ? = inconclusive; . = no result given; [ ] = dose if it differs, or a comment. The list is not random: actives were taken first. Their share in the collection is about 19%. The call rests on the fitted dose curve; in most records, active means well fitted curve in the direction sought with a large enough effect; inconclusive means small, poorly fitted or top-dose-only effect, or another doubt; inactive means no such curve, though single readings can be large; an effect the other way counts as inactive or inconclusive. Unless noted, on the % scale 0 is the no-effect control and ±100 the full control effect; potency means the concentration at half of the fitted maximal effect.
SMILES,KB-3-1 cytotox,DT40 TDP1 CPT,HT1080-NT tox,DT40 TDP1 no CPT,KB-V1 cytotox,HT1080 IDH1KD tx
Cc1ccc(NC(=O)CNCC2CCCCC2)cc1S(=O)(=O)N(C)C,i,16µM*,9%,?,?,-2%
Cc1ccnc2ccc3ccccc3c12,8.2µM*,?,.,?,i,.
NCCC(O)(P(=O)(O)O)P(=O)(O)O,.,-15%,.,3%,.,.
CCCN1CCN(CCCNC(=O)Cn2c(-c3cccs3)cc3ccccc32)CC1,?,?,.,?,i,.
Cc1cc(C(=O)COc2ccccc2[N+](=O)[O-])c(C)n1C1CC1,i,23µM*,-25%,?,?,-11%
Cc1cccc(C(CC(=O)N2CCCCC2)c2ccccc2)c1O (stereo not drawn),i,19%,9%,-5%,i,4%
CCc1ccc(/C=N/NC(=O)c2nnn(-c3nonc3N)c2C(C)C)cc1,i,?,-1%,18µM*,i,-28%
C=C1C(=O)C23C(O)C1CCC2C12CCCC(C)(COC(C)=O)C1C(O)C3(O)OC2 (stereo not drawn),13µM*,1µM*,8.2µM*,0.73µM*,?,1.8µM*
O=C(CSc1nccn1Cc1ccc(F)cc1)NCc1ccc(F)cc1,i,?,.,?,i,.
Cc1ccccc1NC(=S)N(CCN1CCOCC1)Cc1ccccc1F,i,8%,13%,2%,i,23%
COc1ccc(CS(=O)(=O)c2ncn[nH]2)cc1,i,14%,7%,6%,i,16%
CN1C(=O)c2ccccc2N(C)C1c1ccc2c(c1)OCO2 (stereo not drawn),i,-16%,-8%,?,?,-9%[9.24 µM]
CCOC(=O)N1CCN(c2ncc(C(F)(F)F)cc2Cl)CC1,i,?,-4%,?,i,-2%
COc1ccccc1CNC(=O)C1(C)CCN1C(=O)C1(c2ccccc2)CC1 (stereo not drawn),i,16µM*,-2%,26µM*,?,1%
CCOC(=O)c1cccc(NC(=O)CCc2nc3cccnc3n2-c2ccccc2)c1,i,-27%,.,-28%,?,.
O=C(CCCOc1ccccc1)NC1CCCc2ccccc21 (stereo not drawn),i,-29%,0%,?,18µM*,-3%
CCc1ccc(NC(=O)CC2C(=O)N(c3ccc(C)cc3)C(=O)N2C2CCCC2)cc1 (stereo not drawn),i,?,.,21µM*,i,.
CCc1ncc(CN2CCCC(C(=O)Nc3cccc(-c4cccc(C)c4)c3)C2)cn1 (stereo not drawn),.,?,2%,?,.,-20%
Cn1c(=O)c2c(nc(SCC(=O)Nc3ccccc3F)n2Cc2ccccc2F)n(C)c1=O,i,-27%,.,2.9µM*,i,.
COC(=O)C1=C(C)N(Cc2ccccc2)C(=NCc2cc(OC)c(OC)c(OC)c2)N[C@H]1c1ccccc1,i,21µM*,-1%,15µM*,i,-7%
O=[N+]([O-])c1nn(-c2ccccc2)n(O)c1=NC1CCN(Cc2ccccc2)CC1,i,3.3µM*,2%,9.2µM*,?,1%
COc1cccc(-c2cc(C(=O)Nc3c(C)nn(Cc4ccccc4)c3C)no2)c1,i,?,-7%,18µM*,i,?
CCCCN(C=O)c1c(CC)nc2c(OCC(=O)c3ccc(F)cc3)cccn12,i,?,6%,?,i,2%
COc1ccc(Cl)cc1NC(=O)Cn1nc(Cc2ccncc2)c2ccccc2c1=O,.,?,.,23µM*,.,.
COc1cccc(/C=N/Nc2nc(N3CCCC3)nc(N3CCCC3)n2)c1O,i,?,-4%,21µM*,i,11%[9.24 µM]
SMILES,KB-3-1 cytotox,DT40 TDP1 CPT,HT1080-NT tox,DT40 TDP1 no CPT,KB-V1 cytotox,HT1080 IDH1KD tx
CC1CN(C(=O)COC(=O)Cc2c(Cl)cccc2Cl)CC(C)O1 (stereo not drawn),i,1%,-10%,-12%,i,-3%
Cc1cc(-n2c(C)nc3ccccc3c2=O)ccc1NC(=O)c1cccc([N+](=O)[O-])c1,i,16µM*,.,12µM*,i,.
Cc1[nH]c2ccccc2c1C(=O)CN1C(=O)C(=O)N(CCC2=CCCCC2)C1=O,i,-10%,-2%,3%,i,4%
Cc1cccc(N2CCN(S(=O)(=O)c3ccc(F)c(C(=O)Nc4ccc(C(C)C)cc4)c3)CC2)c1C,i,?,.,?,i,.
O=C(NCC1CCCO1)C(c1cccs1)N(Cc1ccccc1Cl)C(=O)c1ccc(-c2ccccc2)[nH]1 (stereo not drawn),i,?,-19%,23µM*,4.1µM*,?
COc1ccc(/C=N/NC(=O)CCCOc2ccc(Cl)cc2Cl)cc1[N+](=O)[O-],?,?,0%,16µM*,21µM*,12%
Cc1ccc(CNC(=O)Cn2ncc3c([nH]c4ccc(C)cc43)c2=O)cc1,i,-4%,.,-2%,i,.
O=C(C[n+]1c(Cl)ccc2ccccc21)c1ccc2ccccc2c1,?,-14%,.,-7%,i,.
O=C(NCCO)/C(=C\c1ccc([N+](=O)[O-])o1)NC(=O)c1ccccc1,i,?,-6%,29µM*,i,-3%
CCC(C)(C)n1nnnc1C(c1ccc2ncccc2c1)N1CCCC(C)C1 (stereo not drawn),i,-22%,-5%,11µM*,i,-9%
CCCCCn1c(=O)[nH]c2cc(C(=O)NCCCN(C)Cc3ccccc3)ccc2c1=O,?,-30%,0%,-27%,21µM*,6%
CCCOc1ccc(C(=O)Nc2cccc(-c3nc4ccccc4[nH]3)c2)cc1,?,.,.,.,21µM*,.
O=C(NCc1cccc(Cl)c1)c1ccc(N2CC3CC(C2)c2cccc(=O)n2C3)c(NC(=O)c2cccnc2)c1 (stereo not drawn),i,-19%,-6%,-25%,i,-1%
Cn1c(/C=N/NC(=O)c2ccccc2)nc2ccccc21,i,?,10µM*,26µM*,?,?
Cc1cc(Br)cn2c(Cc3cccc(F)c3)c(-c3ccc(F)cc3)nc12,16µM*,?,?,?,i,-16%
